# Experimental data: PubChem BioAssay
# Activity calls are given as the source filed them.
# Columns and labels:
# [1] = system: Plasmodium falciparum Sir2 (PF13_0152, Sir2A); assay: pfSir2 binders on small-molecule microarrays, primary screen, biochemical, small-molecule microarray, 635 nm fluorescence (AID 1098); settings: small-molecule microarray binding, fluorescence 635 nm; higher = more signal;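 also: score merges spot fluorescence intensity with its signal-to-noise ratio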
# [2] = small-molecule microarray binders of probe aDKK1, primary screen, biochemical, biotinylated probe, 635/667 nm fluorescence (AID 1099); settings: higher = more signal;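 also: score merges 667nm spot fluorescence with signal to noise across triplicate slides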
# [3] = small-molecule microarray binders of probe aCHRDL2, primary screen, biochemical, biotinylated probe, 635/667 nm fluorescence (AID 1100); settings: higher = more signal
# [4] = splicing luciferase reporter signal modulators, primary screen, spliceosome inhibition project, cell-based, HEK293, splice +/- reporter (AID 1101); settings: luminescence, 24 h, higher = more signal, called active from +8 up or from −8 down;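 also: HEK293 cells carrying a splicing-competent luciferase reporter gene; test concentration not given here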
# [5] = target: Fibroblast growth factor 10 (Homo sapiens) (UniProt O15520); assay: FGF10 binders on small-molecule microarrays, primary screen, biochemical, small-molecule microarray, 635 nm fluorescence (AID 1102); settings: FGF10 binding, fluorescence 635 nm, higher = more signal
# Sequence of Fibroblast growth factor 10 (Homo sapiens) (O15520 whole entry, looked up): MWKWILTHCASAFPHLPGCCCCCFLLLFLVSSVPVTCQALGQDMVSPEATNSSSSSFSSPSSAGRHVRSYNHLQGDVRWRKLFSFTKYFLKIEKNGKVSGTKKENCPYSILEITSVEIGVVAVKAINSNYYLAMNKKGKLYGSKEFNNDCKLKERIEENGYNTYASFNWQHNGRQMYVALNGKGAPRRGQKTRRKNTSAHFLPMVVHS
# [6] = system: glycogen synthase kinase-3 (GSK3A per assay name; protocol says GSK3B); assay: GSK3 binders on small-molecule microarrays, primary screen, biochemical, small-molecule microarray, 635 nm fluorescence, GSK3A (AID 1103); settings: small-molecule microarray binding, fluorescence 635 nm; higher = more signal; also: the record names both GSK3A and GSK3B
# [7] = target: Epidermal growth factor receptor (Homo sapiens) (UniProt P00533); assay: EGFR binders on small-molecule microarrays, primary screen, biochemical, small-molecule microarray, 635 nm fluorescence (AID 1104); settings: EGFR binding, higher = more signal;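 also: score merges 667 nm emission intensity with spot signal to noise over triplicate slides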
# Sequence of Epidermal growth factor receptor (Homo sapiens) (P00533 whole entry, looked up): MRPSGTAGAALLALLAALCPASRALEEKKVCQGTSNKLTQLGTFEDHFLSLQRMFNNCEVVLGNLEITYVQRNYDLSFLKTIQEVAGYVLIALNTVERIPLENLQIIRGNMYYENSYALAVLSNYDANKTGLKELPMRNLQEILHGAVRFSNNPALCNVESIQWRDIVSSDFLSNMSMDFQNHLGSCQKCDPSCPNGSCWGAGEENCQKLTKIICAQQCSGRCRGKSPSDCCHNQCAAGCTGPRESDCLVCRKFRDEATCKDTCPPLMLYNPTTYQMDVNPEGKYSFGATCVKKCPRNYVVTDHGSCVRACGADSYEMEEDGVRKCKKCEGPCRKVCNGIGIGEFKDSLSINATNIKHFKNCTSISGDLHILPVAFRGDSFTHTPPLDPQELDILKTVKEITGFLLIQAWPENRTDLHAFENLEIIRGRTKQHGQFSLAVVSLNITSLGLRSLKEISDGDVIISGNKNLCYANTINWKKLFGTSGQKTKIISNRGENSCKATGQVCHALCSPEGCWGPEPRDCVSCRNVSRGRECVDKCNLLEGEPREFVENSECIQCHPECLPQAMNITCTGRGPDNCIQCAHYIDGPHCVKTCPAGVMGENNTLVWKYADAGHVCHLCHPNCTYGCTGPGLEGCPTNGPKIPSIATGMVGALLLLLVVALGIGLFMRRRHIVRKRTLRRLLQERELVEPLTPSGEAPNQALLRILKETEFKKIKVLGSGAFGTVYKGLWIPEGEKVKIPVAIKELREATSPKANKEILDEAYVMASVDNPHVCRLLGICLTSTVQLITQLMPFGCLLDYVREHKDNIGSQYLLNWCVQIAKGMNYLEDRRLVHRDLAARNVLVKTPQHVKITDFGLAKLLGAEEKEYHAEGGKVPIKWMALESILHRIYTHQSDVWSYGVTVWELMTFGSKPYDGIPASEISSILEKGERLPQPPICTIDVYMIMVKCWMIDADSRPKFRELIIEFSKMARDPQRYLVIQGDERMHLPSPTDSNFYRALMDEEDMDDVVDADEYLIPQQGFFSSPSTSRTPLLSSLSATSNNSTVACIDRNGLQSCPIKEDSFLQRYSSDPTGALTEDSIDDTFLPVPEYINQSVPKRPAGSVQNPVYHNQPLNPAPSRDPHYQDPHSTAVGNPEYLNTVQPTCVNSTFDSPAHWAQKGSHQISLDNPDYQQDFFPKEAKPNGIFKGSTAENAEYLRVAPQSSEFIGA
# [8] = target: Follistatin-related protein 3 (Homo sapiens) (UniProt O95633); assay: FSTL3 binders on small-molecule microarrays, primary screen, biochemical, small-molecule microarray, 635 nm fluorescence (AID 1105); settings: FSTL3 binding, higher = more signal;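 also: score merges emission near 667 nm and signal to noise per printed spot across three slides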
# Sequence of Follistatin-related protein 3 (Homo sapiens) (O95633 whole entry, looked up): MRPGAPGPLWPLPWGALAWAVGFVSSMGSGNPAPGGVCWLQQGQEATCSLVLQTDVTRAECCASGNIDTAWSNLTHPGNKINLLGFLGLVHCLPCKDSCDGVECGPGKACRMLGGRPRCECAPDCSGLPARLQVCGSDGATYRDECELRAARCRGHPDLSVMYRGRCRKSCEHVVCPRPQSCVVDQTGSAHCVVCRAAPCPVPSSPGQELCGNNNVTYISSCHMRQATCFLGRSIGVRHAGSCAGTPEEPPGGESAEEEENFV
# [9] = target: Dickkopf-related protein 1 (Homo sapiens) (UniProt O94907); assay: DKK1 binders on small-molecule microarrays, primary screen, biochemical, small-molecule microarray, 635 nm fluorescence scan (AID 1106); settings: DKK1 binding, higher = more signal;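 also: score merges emission near 667 nm with signal to noise over three replicate slides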
# Sequence of Dickkopf-related protein 1 (Homo sapiens) (O94907 whole entry, looked up): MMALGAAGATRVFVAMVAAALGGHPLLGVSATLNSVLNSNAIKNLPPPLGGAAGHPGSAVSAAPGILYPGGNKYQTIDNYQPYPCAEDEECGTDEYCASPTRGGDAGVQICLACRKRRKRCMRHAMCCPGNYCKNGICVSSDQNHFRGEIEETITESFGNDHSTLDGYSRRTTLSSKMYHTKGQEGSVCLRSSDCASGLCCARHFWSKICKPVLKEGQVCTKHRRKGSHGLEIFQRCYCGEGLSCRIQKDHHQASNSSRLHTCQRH
# [10] = system: Inhibin beta A chain (activin A); assay: INHBA (activin A) binders on microarrays, primary screen, biochemical, small-molecule microarray, 635 nm fluorescence scan (AID 1107); settings: small-molecule microarray binding, higher = more signal;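 also: mouse activin A protein probed at 4.33 µg/mL on printed slides; score merges bound-protein fluorescence near 667 nm with spot signal-to-noise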
# [11] = system: Human papillomavirus type 1a protein E7 (residues 44-93); assay: HPV1a E7 fragment binders on microarrays, primary screen, biochemical, small-molecule microarray, residues 44-93, 635 nm fluorescence (AID 1108); settings: small-molecule microarray binding, fluorescence 635 nm; higher = more signal;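 also: E7 fragment applied at 1 µg/mL in TBST for 1 h at 4 C; score combines spot fluorescence with its signal to noise ratio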
# [12] = modulators of HCV replicon luciferase signal, primary screen, HCV replication inhibitor project, Huh7 cells, luciferase reporter (AID 1109); settings: 48 h, higher = more signal;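 also: huh7 hepatoma cells harbouring a luciferase neomycin HCV replicon reporter; luciferase luminescence as measure of HCV replicon replication; test concentration not given here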
# [13] = target: Left-right determination factor 2 (Homo sapiens) (UniProt O00292); assay: LEFTY2 binders on small-molecule microarrays, primary screen, biochemical, small-molecule microarray, 635 nm fluorescence scan (AID 1110); settings: LEFTY2 binding, higher = more signal
# Sequence of Left-right determination factor 2 (Homo sapiens) (O00292 whole entry, looked up): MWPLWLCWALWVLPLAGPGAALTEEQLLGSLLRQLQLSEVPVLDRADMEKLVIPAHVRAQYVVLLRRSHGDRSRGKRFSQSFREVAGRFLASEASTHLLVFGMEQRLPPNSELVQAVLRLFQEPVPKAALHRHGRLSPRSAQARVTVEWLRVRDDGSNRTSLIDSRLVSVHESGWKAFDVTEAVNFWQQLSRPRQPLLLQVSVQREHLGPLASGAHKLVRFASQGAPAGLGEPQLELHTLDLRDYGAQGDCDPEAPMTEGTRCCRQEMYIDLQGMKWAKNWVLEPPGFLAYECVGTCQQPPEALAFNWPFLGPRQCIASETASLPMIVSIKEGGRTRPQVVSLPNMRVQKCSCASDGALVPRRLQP
# [14] = target: Calmodulin-1 (Homo sapiens) (UniProt P0DP23); assay: CALM1 binders on microarrays, EGTA buffer, profiling panel, biochemical, small-molecule microarray, Cy5-labelled CALM1 (AID 1111); settings: Cy5-CALM1 binding fluorescence, higher = more signal;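 also: labelled calmodulin applied in Tris saline Tween buffer holding calcium plus EGTA and DTT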
# [15] = target: Calmodulin-1 (Homo sapiens) (UniProt P0DP23); assay: calcium-bound CALM1 binders on microarrays, profiling panel, artefact control for SMM control-protein annotation, biochemical, small-molecule microarray, Cy5-labelled CALM1, plus calcium (AID 1112); settings: Cy5-CALM1 binding fluorescence, higher = more signal;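 also: score merges spot fluorescence with signal to noise from triplicate slides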
# [16] = small-molecule microarray binders of probe aWnt5a, primary screen, biochemical, biotinylated probe, 635/667 nm fluorescence (AID 1113); settings: higher = more signal;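 also: score merges 667 nm fluorescence intensity with signal-to-noise per printed feature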
# [17] = small-molecule microarray binders of probe aShh, primary screen, biochemical, biotinylated probe, 635/667 nm fluorescence (AID 1114); settings: higher = more signal;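 also: probe is biotin-labelled aShh protein from a stem cell growth factor screen; measures binding of labelled protein to compounds printed on the slide; score merges feature fluorescence at 667 nm with signal-to-noise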
# [18] = small-molecule microarray binders of probe aNog, primary screen, biochemical, biotinylated probe, 635/667 nm fluorescence (AID 1115); settings: higher = more signal;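 also: probe is biotinylated aNog protein used at 0.15 µg/mL for 1 h at 4 C; z-score combines 667 nm fluorescence of each spot with its signal to noise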
# [19] = target: Torsin-1A-interacting protein 1 (Homo sapiens) (UniProt Q5JTV8); assay: LAP1 binders from COS7 cell lysate, primary screen, small-molecule microarray, 635/667 nm fluorescence (AID 1116); settings: COS7-hLAP1 lysate binding, 635 nm fluorescence, higher = more signal
# Sequence of Torsin-1A-interacting protein 1 (Homo sapiens) (Q5JTV8 whole entry, looked up): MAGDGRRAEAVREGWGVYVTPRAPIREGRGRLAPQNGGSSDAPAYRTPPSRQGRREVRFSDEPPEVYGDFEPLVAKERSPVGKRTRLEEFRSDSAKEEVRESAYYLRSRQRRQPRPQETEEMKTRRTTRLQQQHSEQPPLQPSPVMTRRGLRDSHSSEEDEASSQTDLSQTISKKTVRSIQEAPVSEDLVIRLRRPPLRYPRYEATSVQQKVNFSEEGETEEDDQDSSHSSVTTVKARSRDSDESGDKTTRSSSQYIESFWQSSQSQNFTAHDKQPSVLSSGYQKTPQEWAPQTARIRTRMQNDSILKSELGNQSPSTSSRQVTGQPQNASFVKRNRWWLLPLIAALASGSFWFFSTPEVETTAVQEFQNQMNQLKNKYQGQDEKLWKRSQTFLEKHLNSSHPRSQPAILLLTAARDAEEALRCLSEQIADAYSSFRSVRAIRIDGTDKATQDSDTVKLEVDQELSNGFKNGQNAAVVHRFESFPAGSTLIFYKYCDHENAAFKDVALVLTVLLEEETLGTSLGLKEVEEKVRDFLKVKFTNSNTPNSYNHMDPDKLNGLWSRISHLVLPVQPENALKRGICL
# [20] = target: Alpha-bungarotoxin (Bungarus multicinctus) (UniProt P60615); assay: alpha-bungarotoxin binders on microarray, profiling panel, artefact control for SMM control protein annotation, biochemical, small-molecule microarray, Alexa647 label, 635/667 nm fluorescence (AID 1117); settings: alpha-BTX-A647 binding fluorescence, higher = more signal
# Sequence of Alpha-bungarotoxin (Bungarus multicinctus) (P60615 whole entry, looked up): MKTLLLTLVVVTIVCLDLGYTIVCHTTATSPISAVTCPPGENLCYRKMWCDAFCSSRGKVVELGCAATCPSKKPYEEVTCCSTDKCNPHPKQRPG
SMILES,composite z-score [1],composite z-score [2],composite z-score [3],z-score [4],composite z-score [5],composite z-score [6],composite z-score [7],composite z-score [8],composite z-score [9],composite z-score [10],composite z-score [11],z-score [12],composite z-score [13],composite z-score [14],composite z-score [15],composite z-score [16],composite z-score [17],composite z-score [18],composite z-score [19],composite z-score [20]
COc1ccc(O[C@H]2C=C[C@@H](c3ccccc3)O[C@@H]2CON=C(C)CCN2CCCc3nc(C)c(C)cc32)cc1,0.625,-0.325,-0.156,-0.204 (inactive),0.735,0.73,0.227,0.616,0.552,0.917,1.09,-2.04,0.597,0.284,-0.425,-0.0869,-0.0769,-0.158,0.358,0.651
Cc1cc(C)c(-c2cc([C@H](C)ON=C[C@@H](C)[C@H](OCc3ccccc3)C(C)C)on2)c(C)c1,-0.761,-0.143,-0.0987,-0.34 (inactive),0.149,-1.17,-0.101,-0.0283,-0.034,0.874,-1.42,-2.06,-0.0341,-0.27,-0.34,-0.0403,0.0815,-0.168,-0.601,0.108
CCO[C@H](c1cc(OC)cc([N+](=O)[O-])c1OC)[C@H](C)[C@@H](OC)[C@H](C)C=CCC(=O)OC,0.535,0.481,-0.133,-0.188 (inactive),0.278,0.188,0.835,0.723,-0.359,-0.334,0.488,0.899,-0.0609,0.379,-0.103,-0.0383,-0.138,-0.445,-0.0844,0.696
CC(C)CN1CCc2nc(-c3ccccc3)c3c(c2C1)CO[C@@H](C)C3,0.639,0.264,-0.291,0.185 (inactive),0.929,1.16,0.383,1.05,0.512,0.0576,1.01,-0.791,0.881,0.566,0.32,-0.0285,0.0751,-0.149,0.152,0.365
CCN1C(=O)[C@H]2[C@@H]3C(=CC[C@H]2C1=O)C(=O)[C@H]1O[C@H]1[C@H]3O,0.641,-0.409,-0.722,17 (active),1.06,1.11,0.827,1.28,1.17,0.065,0.53,-5.32,0.705,-0.575,-1.4,0.0559,-0.138,-0.144,0.282,0.0607
